Results taken from the supplement of paper PMC3342239.
Counter-ions that a name gives are not always drawn.

Each molecule was assayed on Saccharomyces cerevisiae (assay: fraction of cells in G1 phase (DNA content, flow cytometry); higher = more cells with unreplicated DNA (G1 delay)). Conditions: temperature: 30 C; YPD; JTY2953 pdr5 snq2 (sensitized); drug added to: cultures diluted from stationary phase; 6-7 h.
Procedure, shortened: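 Yeast (S. cerevisiae) in YPD at 30°C was treated with library drugs, and cells were then fixed in ethanol, stained with SYTOX Green and counted by flow cytometry over 10,000 events. Sensitized JTY2953 diluted 1∶200 from an overnight culture got a final 20 µg/ml and was fixed 6–7 h later; other runs dosed dividing JTY2953 (fixed at 6 h) or BY4741 (fixed at 4.33 h). G1 fraction means the Dean-Jett-Fox G1 peak area relative to the G1 and G2/M areas together.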

In order of rising “fraction of cells in G1 phase” value:
1. CN(Cc1cc(Br)cc(Br)c1N)C1CCCCC1 [Bromhexine HCl] (53.1721 µM)  0.466
2. Nc1nc2c(ncn2COCCO)c(=O)[nH]1 [Acycloguanosine] (88.8066 µM)  0.472
3. CCOC(=O)C1=C[C@@H](OC(CC)CC)[C@H](NC(C)=O)[C@@H](N)C1 [Oseltamivir] (64.0179 µM)  0.472
4. CCCCCN(C)CCC(O)(P(=O)(O)O)P(=O)(O)O [Ibandronate] (62.65 µM)  0.474
5. Nc1cc(-c2ccncc2)c[nH]c1=O [Amrinone] (106.838 µM)  0.474
6. CN1CCCCC1CCN1c2ccccc2Sc2ccc([S+](C)[O-])cc21 (centres undefined) [Mesoridazine besylate] (51.7354 µM)  0.476
7. CC1(C)[C@H](C(=O)O)N2C(=O)C[C@H]2S1(=O)=O [Sulbactam] (85.7469 µM)  0.477
8. C/N=C(/NC#N)NCCSCc1csc(NC(=N)N)n1 [Tiotidine] (64.0163 µM)  0.478
9. CN[C@@H]1[C@H](O[C@H]2[C@H](O[C@H]3[C@H](O)[C@@H](O)[C@H](N=C(N)N)[C@@H](O)[C@@H]3N=C(N)N)O[C@@H](C)[C@]2(O)C=O)O[C@@H](CO)[C@H](O)[C@H]1O [Streptomycin sulfate] (34.3888 µM)  0.478
10. C=CC[N+]1([C@H]2C[C@H]3[C@@H]4CC[C@H]5C[C@H](O)[C@@H](N6CCOCC6)C[C@]5(C)[C@H]4CC[C@]3(C)[C@H]2OC(C)=O)CCCC1 [Rocuronium bromide] (37.7508 µM)  0.479
11. CCCN[C@H]1CCc2nc(N)sc2C1 [Pramipexole] (94.6382 µM)  0.48
12. Cc1ncc([N+](=O)[O-])n1CC(C)O (centres undefined) [Secnidazole] (108.001 µM)  0.48
13. Cc1[nH]c(=O)c(C#N)cc1-c1ccncc1 [Milrinone] (94.6857 µM)  0.482
14. COc1ccc2[nH]c([S+]([O-])Cc3ncc(C)c(OC)c3C)nc2c1 (centres undefined) [Omeprazole] (57.9 µM)  0.486
15. CC(=O)CCCCn1c(=O)c2c(ncn2C)n(C)c1=O [Pentoxifylline] (71.8614 µM)  0.487
16. Cn1c(=O)c2[nH]cnc2n(C)c1=O [Aminophylline] (111.008 µM)  0.49
17. CNNCc1ccc(C(=O)NC(C)C)cc1 [Procarbazine HCl] (90.3731 µM)  0.49
18. O=C(O[C@@H]1C[C@@H]2C[C@H]3C[C@H](C1)N2CC3=O)c1c[nH]c2ccccc12 [Dolasetron] (61.6555 µM)  0.494
19. COc1cc([C@@H]2c3cc4c(cc3[C@@H](O[C@@H]3O[C@@H]5CO[C@@H](C)O[C@H]5[C@H](O)[C@H]3O)[C@H]3COC(=O)[C@H]23)OCO4)cc(OC)c1O [Etoposide] (33.9806 µM)  0.496
20. C[C@]12C=CC(=O)C=C1CC[C@@H]1[C@@H]2C(=O)C[C@@]2(C)[C@H]1CC[C@]2(O)C(=O)CO [Prednisone] (55.7976 µM)  0.496
21. NC(N)=Nc1nc(CSCC/C(N)=N/S(N)(=O)=O)cs1 [Famotidine] (59.2687 µM)  0.499
22. CCCCC(C)(O)C/C=C/[C@H]1[C@H](O)CC(=O)[C@@H]1CCCCCCC(=O)OC (mixture of isomers) [Misoprostol] (52.2814 µM)  0.499
23. C=C[C@H]1CN2CC[C@H]1C[C@H]2[C@H](O)c1ccnc2ccc(OC)cc12 [Quinine] (55.417 µM)  0.5
24. NCCCC[C@H](N[C@@H](CCc1ccccc1)C(=O)O)C(=O)N1CCC[C@H]1C(=O)O [Lisinopril] (49.322 µM)  0.502
25. O=C(O)c1cccnc1Nc1cccc(C(F)(F)F)c1 [Niflumic acid] (70.8657 µM)  0.505
26. C[N+](C)(C)CCOC(N)=O [Carbamylcholine Cl] (135.871 µM)  0.506
27. O=C(CCNNC(=O)c1ccncc1)NCc1ccccc1 [Nialamide] (67.0359 µM)  0.512
28. O=c1[nH]c(=O)n(C2CCCO2)cc1F (centres undefined) [Ftorafur] (99.9146 µM)  0.512
29. CC(C)NCC(O)COc1cccc2[nH]ccc12 (centres undefined) [Pindolol] (80.5387 µM)  0.515
30. CCCCn1c(=O)c2c(ncn2CC(C)=O)n(CCCC)c1=O [Denbufylline] (62.423 µM)  0.517
31. Cc1cc2c(OCC(CNC(C)(C)C)OC(=O)c3ccccc3)cccc2[nH]1 (centres undefined) [Bopindolol malonate] (52.5636 µM)  0.517
32. CC1=C(CC(=O)O)c2cc(F)ccc2/C1=C\c1ccc([S+](C)[O-])cc1 (centres undefined) [Sulindac] (56.1137 µM)  0.521
33. CCC(=O)O[C@]1(C(=O)CCl)[C@@H](C)C[C@H]2[C@@H]3CCC4=CC(=O)C=C[C@]4(C)[C@@]3(F)[C@@H](O)C[C@@]21C [Clobetasol propionate] (42.8282 µM)  0.526
34. CC(C)NCC(O)c1ccc(NS(C)(=O)=O)cc1 (centres undefined) [Sotalol HCl] (73.4298 µM)  0.535
35. N.N.O=C([O-])C[O-].[Pt+2] [Nedaplatin] (65.9657 µM)  0.545
36. CC1=C(C)C(=O)C(CCCCC#CCCCC#CCO)=C(C)C1=O [Docebenone] (61.2671 µM)  0.552
37. Cc1oncc1C(=O)Nc1ccc(C(F)(F)F)cc1 [Leflunomide] (74.0157 µM)  0.555
38. O=C(O)c1ccccc1Nc1cccc(C(F)(F)F)c1 [Flufenamic acid] (71.1145 µM)  0.582
39. CC(=O)[C@H]1CC[C@H]2[C@@H]3CC=C4C[C@@H](O)CC[C@]4(C)[C@H]3CC[C@]12C [Pregnenolone] (63.1936 µM)  0.586
